Measured values as given in PubChem BioAssay.
For part of these data: Potency and affinity values are given separately. The source made the active and inactive calls.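 How the source made its calls, unless noted: active means thallium flux through the channel raised or lowered by more than 3 SD from vehicle-only wells, actives on both sides; inactive means the rest.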

Tests used:
F380Y = test: modulators of BK channel variants, profiling panel, selectivity assay, cell-based, U2OS BacMam, thallium flux, beta subunits (AID 1259406); settings: at 30 µM;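 further: initial slope of Thallos dye fluorescence rise after thallium is added; log ratio against the mean of 0.3% DMSO vehicle wells on the same plate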
F380Y/beta1 = test: as above; settings: at 30 µM
F380Y/beta2Delta = test: as above; settings: at 30 µM
F380Y/beta4 = test: as above; settings: at 30 µM
[1] = target: Calcium-activated potassium channel subunit alpha-1 (Homo sapiens) + Leucine-rich repeat-containing protein 26 (Homo sapiens) (UniProt Q12791+Q2I0M4); test: as above; settings: F380Y/Slo1WT/gamma1, at 30 µM
R275C = test: as above; settings: at 30 µM
R275C/beta1 = test: as above; settings: at 30 µM
R275C/beta2Delta = test: as above; settings: at 30 µM
R275C/beta4 = test: as above; settings: at 30 µM
R275C/Slo1WT/beta2 = test: as above; settings: at 30 µM
[2] = antimalarial activity against Dd2 strain (AID 2302;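 active means growth inhibition above 50% at the single 2 µM test dose, taken to imply half-maximal potency below 2 µM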;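 further: 0% = DMSO untreated growth and 100% = chloroquine plus artemisinin killed control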); settings: P. falciparum Dd2 in RBCs, LDH growth readout, 72 h; at 2 µM; stronger effect = higher value
[3] = HepG2 cytotoxicity, primary screen, cytotoxicity control for P. falciparum antimalarial project, cell-based, ATP luminescence (AID 2303;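 active means inhibition above 50%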;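 further: 0% = DMSO wells and 100% = digitonin-killed cells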); settings: HepG2 viability, 24-48 h, at 10 µM, stronger effect = higher value
[4] = target: L-lactate dehydrogenase (Plasmodium falciparum (isolate CDC / Honduras)) (UniProt Q27743); test: PfLDH activity inhibition – cell lysate, 3D7 strain, counter-screen for P. falciparum growth inhibition project (AID 2304; call rule not given here;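 further: 0% = vehicle and 100% = reference inhibitor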); settings: P. falciparum 3D7 crude extract, LDH APAD/NBT absorbance; at 2 µM; stronger effect = higher value
[5] = inhibition of 3D7 malaria parasite growth – strain 3D7 (AID 2306; call rule not given here;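 further: 0% = DMSO wells and 100% = chloroquine plus artemisinin control wells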); settings: P. falciparum 3D7 erythrocytic growth, LDH absorbance, 72 h; at 2 µM; stronger effect = higher value
[6] = target: Protein kinase 7 (PK7), Plasmodium falciparum 3D7 (PF3D7_0213400) (UniProt Q7YTF7); test: inhibition of Plasmodium PK7 catalytic activity – biochemical, TCAMS antimalarial set, Kinase-Glo luminescence (AID 1159587; call rule not given here); settings: recombinant PfPK7, Kinase-Glo ATP depletion luminescence
[7] = target: Calcium-dependent protein kinase 4 (Plasmodium falciparum (isolate 3D7)) (UniProt Q8IBS5); test: PfCDPK4 kinase inhibitors, biochemical, TCAMS library (AID 1159588; cut-off not given, nearly all actives have IC50 up to about 0.91 µM); settings: recombinant PfCDPK4, Kinase-Glo ATP depletion luminescence
Chain of Calcium-dependent protein kinase 4 (Plasmodium falciparum (isolate 3D7)) (Q8IBS5 whole entry, looked up): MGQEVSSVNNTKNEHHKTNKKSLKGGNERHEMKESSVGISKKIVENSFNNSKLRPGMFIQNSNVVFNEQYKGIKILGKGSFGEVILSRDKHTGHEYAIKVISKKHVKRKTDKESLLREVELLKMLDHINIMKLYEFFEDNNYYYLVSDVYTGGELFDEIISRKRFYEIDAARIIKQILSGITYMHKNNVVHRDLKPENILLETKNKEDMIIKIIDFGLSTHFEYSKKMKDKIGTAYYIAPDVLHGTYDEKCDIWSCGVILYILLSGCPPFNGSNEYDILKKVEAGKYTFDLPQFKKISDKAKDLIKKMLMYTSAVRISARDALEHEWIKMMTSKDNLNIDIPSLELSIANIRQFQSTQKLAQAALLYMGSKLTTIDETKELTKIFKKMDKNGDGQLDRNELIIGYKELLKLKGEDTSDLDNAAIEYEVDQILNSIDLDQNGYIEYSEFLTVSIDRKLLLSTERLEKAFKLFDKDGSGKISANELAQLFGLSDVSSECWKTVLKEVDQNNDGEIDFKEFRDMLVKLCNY

Chain of Protein kinase 7 (PK7), Plasmodium falciparum 3D7 (PF3D7_0213400) (Q7YTF7 1-343): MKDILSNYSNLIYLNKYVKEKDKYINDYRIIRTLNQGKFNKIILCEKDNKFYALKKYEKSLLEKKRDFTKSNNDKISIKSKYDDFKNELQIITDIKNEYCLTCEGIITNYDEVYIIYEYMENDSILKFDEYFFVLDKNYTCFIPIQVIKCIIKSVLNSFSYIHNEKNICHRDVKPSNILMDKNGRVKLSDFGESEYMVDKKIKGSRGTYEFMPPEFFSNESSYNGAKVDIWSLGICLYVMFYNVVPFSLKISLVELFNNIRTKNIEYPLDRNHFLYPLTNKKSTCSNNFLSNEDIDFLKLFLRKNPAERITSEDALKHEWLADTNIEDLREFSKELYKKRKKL
Chain of L-lactate dehydrogenase (Plasmodium falciparum (isolate CDC / Honduras)) (Q27743 whole entry, looked up): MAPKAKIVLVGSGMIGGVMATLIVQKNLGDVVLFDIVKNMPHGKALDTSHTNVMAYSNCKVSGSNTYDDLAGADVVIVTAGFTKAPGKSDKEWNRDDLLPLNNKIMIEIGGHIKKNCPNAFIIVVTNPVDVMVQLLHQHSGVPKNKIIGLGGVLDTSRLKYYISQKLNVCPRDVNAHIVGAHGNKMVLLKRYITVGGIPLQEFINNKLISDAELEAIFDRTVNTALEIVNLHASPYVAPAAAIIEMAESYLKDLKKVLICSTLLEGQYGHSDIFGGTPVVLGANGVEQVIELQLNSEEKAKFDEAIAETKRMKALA
Chain of Calcium-activated potassium channel subunit alpha-1 (Homo sapiens) + Leucine-rich repeat-containing protein 26 (Homo sapiens) (Q2I0M4 whole entry, looked up, one chain of several): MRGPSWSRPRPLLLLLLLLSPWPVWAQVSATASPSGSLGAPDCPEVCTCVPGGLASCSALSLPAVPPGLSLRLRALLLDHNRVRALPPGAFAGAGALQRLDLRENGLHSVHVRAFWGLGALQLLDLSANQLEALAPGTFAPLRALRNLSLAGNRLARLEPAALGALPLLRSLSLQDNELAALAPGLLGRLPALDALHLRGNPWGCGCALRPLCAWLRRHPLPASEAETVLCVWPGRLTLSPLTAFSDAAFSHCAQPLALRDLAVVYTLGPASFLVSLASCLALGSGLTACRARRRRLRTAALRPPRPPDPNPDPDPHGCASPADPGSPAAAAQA

O=C(NCC1CC1)c1ccccc1NS(=O)(=O)c1cccc2nonc12
inactive: log fold change Tl+ flux (F380Y) 0.0757 | log fold change Tl+ flux (F380Y/beta1) 0.0238 | log fold change Tl+ flux (F380Y/beta2Delta) 0.0491 | log fold change Tl+ flux (F380Y/beta4) 0.0071 | log fold change Tl+ flux [1] -0.00954 | log fold change Tl+ flux (R275C) 1.3e-05 | log fold change Tl+ flux (R275C/beta1) 0.0417 | log fold change Tl+ flux (R275C/beta2Delta) 0.0268 | log fold change Tl+ flux (R275C/beta4) 0.0533 | log fold change Tl+ flux (R275C/Slo1WT/beta2) 0.0216

CS(=O)(=O)Cc1ccc(Nc2nccc(-c3c(-c4cccc(NC(=O)c5c(F)cccc5F)c4)nn4ccccc34)n2)cc1
active: growth inhibition [2] 75% | inhibition [3] 78% | growth inhibition [5] 99%
inactive: inhibition [4] 0% | outcome [6]

CS(=O)(=O)Cc1ccc(Nc2nccc(-c3c(-c4cccc(C(=O)Nc5c(F)cccc5F)c4)nn4ccccc34)n2)cc1
active: growth inhibition [2] 92% | inhibition [3] 85% | growth inhibition [5] 96%
inactive: inhibition [4] -1% | outcome [6]

O=S(=O)(c1ccc(-c2cc(C(F)(F)F)on2)s1)N1CCc2c([nH]c3ccc(F)cc23)C1
inactive: log fold change Tl+ flux (F380Y) 0.0233 | log fold change Tl+ flux (F380Y/beta1) 0.0471 | log fold change Tl+ flux (F380Y/beta2Delta) 0.0355 | log fold change Tl+ flux (F380Y/beta4) 0.0473 | log fold change Tl+ flux [1] 0.0308 | log fold change Tl+ flux (R275C) 0.0283 | log fold change Tl+ flux (R275C/beta1) -0.0189 | log fold change Tl+ flux (R275C/beta2Delta) 0.0168 | log fold change Tl+ flux (R275C/beta4) -0.00429 | log fold change Tl+ flux (R275C/Slo1WT/beta2) 0.00527

CC12CC=C(C#N)C1(C)CC=C2C#N (stereo unspecified)
inactive: log fold change Tl+ flux (F380Y) 0.0296 | log fold change Tl+ flux (F380Y/beta1) 0.00573 | log fold change Tl+ flux (F380Y/beta2Delta) 0.0262 | log fold change Tl+ flux (F380Y/beta4) 0.00555 | log fold change Tl+ flux [1] 0.0366 | log fold change Tl+ flux (R275C) -0.017 | log fold change Tl+ flux (R275C/beta1) 0.0163 | log fold change Tl+ flux (R275C/beta2Delta) -0.011 | log fold change Tl+ flux (R275C/beta4) 0.0134 | log fold change Tl+ flux (R275C/Slo1WT/beta2) -0.00417

CC(c1cccc(Nc2nccc(-c3c(-c4cccc(NC(=O)c5c(F)cccc5F)c4)nn4ncccc34)n2)c1)S(C)(=O)=O (stereo unspecified)
active: growth inhibition [2] 98% | inhibition [3] 79% | growth inhibition [5] 98%
inactive: inhibition [4] 4% | outcome [6]

O=C(Nc1cccc(-c2nn3ccccc3c2-c2ccnc(Nc3ccc(NCCCN4CCOCC4)c(F)c3)n2)c1)c1c(F)cccc1F
inactive: inhibition [4] 0% | outcome [6]
active: growth inhibition [2] 97% | inhibition [3] 86% | growth inhibition [5] 100%

CCOC(=O)c1cc(CC)sc1NC(=O)C(Cl)(Cl)Cl
inactive: log fold change Tl+ flux (F380Y) -0.00144 | log fold change Tl+ flux (F380Y/beta1) 0.0314 | log fold change Tl+ flux (F380Y/beta2Delta) -0.028 | log fold change Tl+ flux (F380Y/beta4) 0.0374 | log fold change Tl+ flux [1] 0.0144 | log fold change Tl+ flux (R275C) -0.0151 | log fold change Tl+ flux (R275C/beta1) -0.066 | log fold change Tl+ flux (R275C/beta2Delta) 0.0214 | log fold change Tl+ flux (R275C/beta4) -0.00727 | log fold change Tl+ flux (R275C/Slo1WT/beta2) -0.00449

CCN(CC)CCCOc1ccc(Nc2nccc(-c3c(-c4cccc(NC(=O)c5c(F)cccc5F)c4)nn4ccccc34)n2)cc1F
inactive: inhibition [4] -5% | outcome [6]
active: growth inhibition [2] 99% | inhibition [3] 86% | growth inhibition [5] 100%

Cc1ccc(S(=O)(=O)NC(=O)NCc2csc3ccc(Cl)cc23)cc1
active: log fold change Tl+ flux (F380Y) 0.252 | log fold change Tl+ flux (F380Y/beta1) 0.65 | log fold change Tl+ flux (F380Y/beta2Delta) 0.241 | log fold change Tl+ flux (F380Y/beta4) 0.366 | log fold change Tl+ flux [1] 0.14 | log fold change Tl+ flux (R275C/beta1) 0.48 | log fold change Tl+ flux (R275C/beta2Delta) 0.193 | log fold change Tl+ flux (R275C/beta4) 0.329 | log fold change Tl+ flux (R275C/Slo1WT/beta2) 0.116
inactive: log fold change Tl+ flux (R275C) 0.0453

COc1ccc(CCN=Cc2ccccn2)cc1OC
inactive: log fold change Tl+ flux (F380Y) -0.038 | log fold change Tl+ flux (F380Y/beta1) 0.0306 | log fold change Tl+ flux (F380Y/beta2Delta) 0.00295 | log fold change Tl+ flux (F380Y/beta4) -0.00225 | log fold change Tl+ flux [1] -0.032 | log fold change Tl+ flux (R275C) -0.0485 | log fold change Tl+ flux (R275C/beta1) -0.0399 | log fold change Tl+ flux (R275C/beta2Delta) -0.0772 | log fold change Tl+ flux (R275C/beta4) -0.0204 | log fold change Tl+ flux (R275C/Slo1WT/beta2) -0.00322

O=C(NC(=O)N1CCCCC1)c1cc(Br)cc(Br)c1
inactive: log fold change Tl+ flux (F380Y/beta4) -0.0283 | log fold change Tl+ flux (R275C/beta1) -0.0155 | log fold change Tl+ flux (R275C/beta2Delta) -0.0701 | log fold change Tl+ flux (R275C/beta4) -0.0253 | log fold change Tl+ flux (R275C/Slo1WT/beta2) -0.0054
active: log fold change Tl+ flux (F380Y) -0.337 | log fold change Tl+ flux (F380Y/beta1) -0.109 | log fold change Tl+ flux (F380Y/beta2Delta) -0.277 | log fold change Tl+ flux [1] -0.127 | log fold change Tl+ flux (R275C) -0.145

Cc1cc(C)c(C(=O)O)c(CC(C)(C)C(=O)O)c1
inactive: log fold change Tl+ flux (F380Y) 0.000395 | log fold change Tl+ flux (F380Y/beta1) 0.016 | log fold change Tl+ flux (F380Y/beta2Delta) -0.00135 | log fold change Tl+ flux (F380Y/beta4) -0.0155 | log fold change Tl+ flux [1] 0.0359 | log fold change Tl+ flux (R275C) 0.0232 | log fold change Tl+ flux (R275C/beta1) -0.00597 | log fold change Tl+ flux (R275C/beta2Delta) 0.00899 | log fold change Tl+ flux (R275C/beta4) -0.0125 | log fold change Tl+ flux (R275C/Slo1WT/beta2) 0.0267

O=S1(=O)NCc2ccc(Nc3nccc(Nc4ccc5c(cnn5Cc5ccccc5)c4)n3)cc21
inactive: growth inhibition [2] 33% | inhibition [3] -8% | inhibition [4] -1% | outcome [6] | outcome [7]
active: growth inhibition [5] 94%
